According to ChEMBL document CHEMBL4296182, “CO-ADD screening of NIH NCI Diversity Set V”:
For part of these data: Measured potencies and affinities stand elsewhere.

What was measured:
Staphylococcus aureus = assay: Antibacterial activity against Staphylococcus aureus MRSA ATCC 43300 (CO-ADD:GP_020); MIC in CAMBH media using NBS plates, by Resazurin F(560/590); type: functional; conditions: Concentration 20 uM, ASSAY_TEST Inhibition of Bacterial Growth, detection method Resazurin, Fluorescence (ex560/em590), MEDIA CAMHB, plate type 384well, CORNING #3640, time 18 hr
Acinetobacter baumannii = assay: Antibacterial activity against Acinetobacter baumannii ATCC 19606 (CO-ADD:GN_034); MIC in CAMBH media using NBS plates, by Resazurin F(560/590); type: functional; conditions: Concentration 20 uM, ASSAY_TEST Inhibition of Bacterial Growth, detection method Resazurin, Fluorescence (ex560/em590), MEDIA CAMHB, plate type 384well, CORNING #3640, time 18 hr
Escherichia coli = assay: Antibacterial activity against Escherichia coli ATCC 25922 (CO-ADD:GN_001); MIC in CAMBH media using NBS plates, by Resazurin F(560/590); type: functional; conditions: Concentration 20 uM, ASSAY_TEST Inhibition of Bacterial Growth, detection method Resazurin, Fluorescence (ex560/em590), MEDIA CAMHB, plate type 384well, CORNING #3640, time 18 hr
Klebsiella pneumoniae = conditions: Concentration 20 uM; ASSAY_TEST Inhibition of Bacterial Growth; detection method Absorption (OD600); MEDIA CAMHB; plate type 384well; NBS; CORNING #3640; time 18 hr
Candida albicans = conditions: 20 µM
Cryptococcus neoformans = conditions: Concentration 20 uM; ASSAY_TEST Inhibition of Fungal Growth; detection method Resazurin; Absorption (OD600-OD570); plate type 384well; NBS; CORNING #3640

| SMILES | Inhibition (Staphylococcus aureus) [%] | Inhibition (Acinetobacter baumannii) [%] | Inhibition (Escherichia coli) [%] | Inhibition (Klebsiella pneumoniae) [%] | Inhibition (Candida albicans) [%] | Inhibition (Cryptococcus neoformans) [%] |
| --- | --- | --- | --- | --- | --- | --- |
| Cc1cc(/C=C2\SC(=S)NC2=O)cc(C)c1O | -3.17 | -16.06 | 6.56 | 6.27 | 8.55 | -10.24 |
| COC(=O)Cc1[nH]c(S)nc1C(=O)OC | -11.54 | 1.23 | -12.23 | 0.59 | 1.43 | 19.86 |
| Nc1ccccc1SC1CC(=O)N(c2ccccc2Cl)C1=O (configuration not stated) | -6.84 | 10.38 | -12.68 | 6.14 | 15 | -0.17 |
| Cc1nc2ccccc2c(N)c1-c1cc(C)c2c(C)nc3ccccc3c2n1 | -4.42 | 8.74 | -14.9 | 5.08 | 2.89 | 18.77 |
| CCC12CCCN3CCc4c(n(c5ccccc45)C(O)(C(=O)OC)C1)C32 (configuration not stated) | 7.39 | 9.61 | 2.09 | 11.45 | 0.39 | 5.96 |
| CCOC(=O)Nc1ccc2nc(Sc3ccc(Cl)cc3)sc2c1 | 12.84 | 1.81 | -1.5 | 17.17 | 10.2 | -3.93 |
| C=CCNC(=S)NCC=C | 10.5 | -8.96 | 3.32 | 27.24 | 1.09 | 2.25 |
| COc1cc(NC(C)=O)c2ncccc2c1NC(C)=O | 3.21 | 8.89 | -13.22 | 18.39 | 5.47 | 12.48 |
| NC1=NC(c2ccc(Cl)cc2)N(c2ccc(S(N)(=O)=O)cc2)C(N)=N1 (configuration not stated) | -8.08 | 15.66 | 1.13 | 8.28 | -0.99 | -3.51 |
| Cc1nccnc1Sc1ccccc1 | 3.9 | -12.89 | 2.25 | 5.26 | 7.15 | -6.77 |
| COC(=O)c1c(-c2ccccc2)[nH]c(-c2nccc3ccccc23)c1C(=O)OC | 3.54 | 6.34 | 1.46 | 12.08 | 2.5 | -2.2 |
| FC(F)(F)c1cccc(OCC2CN=C(S)O2)c1 (configuration not stated) | 8.92 | 11.68 | -6.27 | 16.05 | 8.74 | 3.63 |
| Cc1cc2c3ccccc3ncn2n1 | 14.33 | -9.67 | 5.54 | 9.54 | 5.02 | -5.91 |
| N#Cc1n[nH]c2nc[nH]c(=O)c12 | 10.72 | -7.81 | 9.33 | 13.07 | 0.58 | -10.99 |
| NC(=O)c1ccc(Oc2ccc(C(N)=O)cc2)cc1 | 7.05 | 9.37 | 0.31 | 15.83 | -0.45 | -7.62 |
| CC(C)c1ccc(-c2nc3ccccc3s2)cc1 | 16.1 | 2.02 | 4.01 | 12.27 | 8.12 | -7.1 |
| Cc1cc(C)n(C(=N)NC(=O)c2ccccc2)n1 | 12.05 | 6.54 | -0.32 | 6.77 | 6.7 | -12 |
| Nc1[nH]nc2nc(-c3ccccc3)nc(O)c12 | -2.47 | -10.04 | 2.06 | 6.75 | -0.22 | -3.34 |
| N[C@H](C(=O)O)[C@H]1ON=C(Cl)[C@@H]1O | 11.62 | -0.47 | 10.43 | 5 | 2.6 | -3.55 |

| SMILES | Inhibition (Staphylococcus aureus) [%] | Inhibition (Acinetobacter baumannii) [%] | Inhibition (Escherichia coli) [%] | Inhibition (Klebsiella pneumoniae) [%] | Inhibition (Candida albicans) [%] | Inhibition (Cryptococcus neoformans) [%] |
| --- | --- | --- | --- | --- | --- | --- |
| CCOc1ccc(NC(=S)NC(=O)c2ccco2)cc1 | 8.6 | 0.34 | 3.81 | 5.03 | 7.98 | -14.9 |
| Cc1ccc(Nc2nnc(S)s2)cc1F | -5.24 | -6.73 | 5.51 | 11.86 | 12.1 | 17.67 |
| CN1N=C/C(=C/NC(N)=O)C1=O | -2.54 | -2.43 | 9.08 | 2.78 | 0.49 | -3.93 |
| O=C(c1ccc(Cl)nc1)c1cccs1 | -3.15 | 14.95 | -2.66 | 4.42 | 2.35 | -1.99 |
| C=CCOc1ccc(S(C)(=O)=O)cc1 | -0.52 | -11.44 | 7.79 | 4.92 | 1.73 | -10.45 |
| c1ccc(/N=N/N2CCOCC2)cc1 | 10.43 | -20.45 | 2.82 | 4.01 | 17.7 | -10.19 |
| O=[N+]([O-])c1cccc(/C=C/c2ccccn2)c1 | 0.18 | -2.22 | 10.58 | 8.63 | 0.08 | -13.12 |
| O=C1NC(=O)C2(CCc3ccccc32)N1 (configuration not stated) | -0.71 | -7.84 | 5.32 | 9.04 | 4.28 | 0.2 |
| CC(C)(C)n1nc(C2CC2)cc1NC(=O)Nc1ccc(Cl)cc1 | 0.51 | 11.57 | -11.06 | 6.85 | 4.6 | 3.95 |
| COC(=O)CC1(C(=O)OC)Nc2cc(Cl)c(Cl)cc2S(=O)(=O)N1O (configuration not stated) | 8.27 | 11.98 | 7.08 | 10.44 | 3.58 | 3.59 |
| O=C(c1ccccc1)c1ccc(-c2ccc(O)cc2)cc1 | -4.49 | -14.62 | 8.24 | 15.69 | 6.54 | -10.56 |
| CCCCOc1ccc(OC(=O)Nc2cc(Cl)ccc2OC)cc1 | 13.88 | 6.78 | 2.93 | 11.91 | 0.59 | -2.51 |
| Sc1ncc2cnccn12 | -4.23 | -8.79 | 10.26 | 3.96 | 0.86 | -12.71 |
| Cc1nc(S)nc(O)c1Cc1c(O)ccc2ccccc12 | -11.57 | -9.92 | 5.55 | 6.39 | 20.9 | -9.2 |
| O=C1NC(=S)S/C1=C\c1ccccc1C(=O)O | -3.3 | -13.4 | 1.72 | 11.85 | 14.4 | -5.59 |
| Nc1ccc2c(c1Cl)C(=O)c1ccc(N)c(Cl)c1C2=O | 3.14 | -5.21 | 14.11 | 8.12 | -1.01 | 17.48 |
| CC1(C)OC2C(CO)OC(n3cnc4c(S)ncnc43)C2O1 (configuration not stated) | 1.89 | -15.97 | 11.94 | 6.21 | 4.06 | -14.25 |
| O=C(Nc1ccc(Br)cc1)Nc1ccccc1Cl | 14.34 | -1.5 | 10.13 | 5.62 | 1.52 | -9.14 |
